From PubChem BioAssay (NCATS) come the findings set out here.

Test [1] can be described thus: qHTS to identify inhibitors of the type 1 interferon - major histocompatibility complex class I in skeletal muscle: primary screen against the NCATS Pharmaceutical Collection (AID 1347407).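 Further: luminescence of HiBiT knocked into endogenous HLA-B as interferon-induced MHC class I level.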 Summed up: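 A qHTS format is used: 8-point, 1:5 compound series with 46 uM top final concentration, applied alongside 4 ng/ml IFN-beta to HLA-B*08:01-HiBiT knock-in myoblasts. Luminescence is measured after 24 h treatment.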
For orientation: In qHTS, concentration-response curves come from the screen itself.

For test [2], the target named is Protein phosphatase 1D (Homo sapiens) (UniProt O15297). In words: Rhodamine-PBP qHTS Assay for Modulators of WT P53-Induced Phosphatase 1 (WIP1) (AID 1347425). The gist of the method: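 Read-out: Rhodamine-PBP fluorescence (ex 525/em 598 nm) for released Pi, read each minute for 11 min after adding 10 uM VEPPL-pS-QETFS; signal taken as f1 minus pre-substrate f0. Enzyme 5 nM WIP1 with 1 hr room-temperature compound preincubation.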

Test [3] is described as follows: Primary qHTS for inhibitors of La Crosse Virus (LACV) - induced cell death in SH-SY5Y cells (AID 1508616).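 Further: top concentration of the series differs between compounds; higher means more rescue of cells from virus-induced death.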 The gist of the method: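 Luminescent ATP readout (ATPLite 1step, 5 min room temperature) measured rescue from LACV-induced death after 6 days of infection at 0.01 MOI; normalized to infected DMSO wells and uninfected DMSO wells.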
Test [4] is described as follows: Primary qHTS for small molecule stabilizers of the endoplasmic reticulum resident proteome: Secreted ER Calcium Modulated Protein (SERCaMP) assay (AID 1508630). Summed up:
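GLuc-SERCaMP-expressing SH-SY5Y cells, pretreated 16 h with compound, are challenged with thapsigargin to empty ER calcium stores; after 4 h, coelenterazine is added directly to the medium and luminescence is imaged.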

Test [5] can be described thus: A High-Content qHTS Against Drug Library for the Identification of Small Molecules that Inhibit DYT1 Early Onset Primary Dystonia-Associated Cell Pathology (AID 1645839; calls by dose curve; further: potency means the concentration at half of the fitted maximal effect). Summed up: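 Flp-In T-REx 293 cells with tetracycline-inducible EGFP-delE hTOR1A (WT EGFP-hTOR1A as reference), 800 cells/well; compound added with tetracycline, 48 h at 37 C. Fixed, permeabilized cells imaged; %pathology (punctate TorsinA) primary, cell count counterscreen.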

The target in test [6] is Cytochrome P450 2D6 (Homo sapiens) (UniProt P10635). In words: Cytochrome P450 family 2 subfamily D member 6 (CYP2D6) small molecule antagonists: luciferase biochemical (cell-free) qHTS assay (AID 1645840; active means well fitted curve in the direction sought with a large enough effect in the repeat runs; an effect the other way counts as inactive or inconclusive; further: nearly all actives have a fitted effect of over 55% in size; further: potency means the concentration at half of the fitted maximal effect). The gist of the method:
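P450-Glo luminescent screen: recombinant CYP2D6 enzyme–proluciferin substrate mix preincubated with compound 10 min at room temperature, then NADPH regeneration added for 1 h at room temperature. Detection reagent added for 20 min; luciferin light read as relative luminescence units.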

The target of test [7] is Cytochrome P450 2C9 (Homo sapiens) (UniProt P11712). In words: Cytochrome P450 family 2 subfamily C member 9 (CYP2C9) small molecule antagonists: luciferase biochemical (cell-free) qHTS assay (AID 1645842; active means well fitted curve in the direction sought with a large enough effect in the repeat runs; an effect the other way counts as inactive or inconclusive; further: nearly all actives have a fitted effect of over 55% in size; further: potency means the concentration at half of the fitted maximal effect). Summed up: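 Luminescence, after 20 min with luciferin detection reagent, reflected CYP2C9 turnover during a 1 h NADPH-driven reaction at 37C. Enzyme-substrate mix contained 0.4% bovine serum albumin and was preincubated with compound 10 min at room temperature.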

The nature of test [8]: Primary qHTS for inhibitors of nuclear receptor binding SET domain protein 2 (NSD2) in an isogenic RCH-ACV NSD2 p.E1099K mutant (9B) (AID 1645876). Further: nearly all actives have a fitted effect of over 70% in size.
A short description of test [9]: Primary qHTS for inhibitors of nuclear receptor binding SET domain protein 2 (NSD2) in an RCH-ACV wild type WT cells (2C) (AID 1645877). Further: nearly all actives have a fitted effect of over 70% in size.
Test [10] is described as follows: Confirmatory qHTS for small molecule stabilizers of the endoplasmic reticulum resident proteome: Secreted ER Calcium Modulated Protein (SERCaMP) assay (AID 1508628). Further: potency means the concentration at half of the fitted maximal effect; nearly all actives have a fitted effect of over 40% in size. The gist of the method:
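We seeded SH-SY5Y-GLuc-SERCaMP cells, added compounds (three concentrations in the primary run, eleven up to 76.6 uM in confirmation), incubated 16 h, depleted ER calcium with thapsigargin, and read luciferase 4 h later.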

Test [11] deals with Protein phosphatase 1D (Homo sapiens) (UniProt O15297). The test can be described thus: RapidFire Mass Spectrometry qHTS Assay for Modulators of WT P53-Induced Phosphatase 1 (WIP1) (AID 1347424).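 Further: amount of dephosphorylated VEPPL-S-QETFS peptide product formed by WIP1; series mostly up to about 63 µM.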 Summed up: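 10 nM WIP1 preincubated with compounds 1 hr at room temperature in pH 7.5 Tris buffer with 30 mM MgCl2, 1 mM TCEP; 2 uM VEPPL-pS-QETFS phosphopeptide for 5 min, formic acid quench; dephosphorylated product quantified by RapidFire MS against labelled standard.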

Test [12] deals with Calcium and integrin-binding protein 1 (Homo sapiens) (UniProt Q99828). The test can be described thus: Primary qHTS for Identification of Calcium Integrin Binding Protein 1 (CIB1) Competitor (AID 1508620).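 Further: GST tagged CIB1 binding a fluorescein labelled alphaIIb integrin peptide tracer; top concentration of the series differs between compounds.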 Summed up:
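Fluorescence polarization competition: GST-tagged CIB1 (1 uM final) preincubated with compound 15 min at room temperature, then FITC-labelled alphaIIb peptide (100 nM final) added. After 15 min at room temperature, polarization read at Ex 480/Em 540.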

Test [13] has as its target N-terminal Xaa-Pro-Lys N-methyltransferase 1 (Homo sapiens) (UniProt Q9BV86). In words: Confirmatory qHTS for Inhibitors of N-terminal methyltransferase 1 (NTMT1): MTaseGlo Assay (AID 1645874). Further: potency means the concentration at half of the fitted maximal effect; nearly all actives have a fitted effect of over 65% in size. The gist of the method: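 Luminescent MTase-Glo read-out of SAH. 125 nM NTMT1, 100 uM SAM, 1 uM SPKRIA substrate, 30 min RT reaction after 15 min compound preincubation. Normalized to no-enzyme and DMSO controls; Hill fit.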

“And” between values parts separate entries of the source, which are not always exact repeats. Equal entries are not always repeated. Records with an inconclusive call do not appear. Unmarked numbers belong to inactive results. The source made the active and inactive calls. Unless noted, the call rests on the fitted dose curve; in most records, active means well fitted curve in the direction sought with a large enough effect; inconclusive means small, poorly fitted or top-dose-only effect, or another doubt; inactive means no such curve, though single readings can be large; an effect the other way counts as inactive or inconclusive.

Chain of Cytochrome P450 2D6 (Homo sapiens) (P10635 whole entry, looked up): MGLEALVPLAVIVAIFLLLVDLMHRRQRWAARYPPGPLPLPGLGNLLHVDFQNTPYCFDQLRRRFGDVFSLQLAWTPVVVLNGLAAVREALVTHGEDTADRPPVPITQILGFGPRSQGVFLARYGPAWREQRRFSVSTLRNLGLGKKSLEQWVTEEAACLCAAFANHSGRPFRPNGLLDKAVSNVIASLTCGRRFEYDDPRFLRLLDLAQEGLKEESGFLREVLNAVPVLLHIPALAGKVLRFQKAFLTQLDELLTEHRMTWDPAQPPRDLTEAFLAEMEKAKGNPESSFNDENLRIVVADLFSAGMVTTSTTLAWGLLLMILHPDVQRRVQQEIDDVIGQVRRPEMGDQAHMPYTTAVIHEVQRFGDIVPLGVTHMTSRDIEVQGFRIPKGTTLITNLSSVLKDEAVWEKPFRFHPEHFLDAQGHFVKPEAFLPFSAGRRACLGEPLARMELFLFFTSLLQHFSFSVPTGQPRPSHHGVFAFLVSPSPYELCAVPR
Chain of Cytochrome P450 2C9 (Homo sapiens) (P11712 whole entry, looked up): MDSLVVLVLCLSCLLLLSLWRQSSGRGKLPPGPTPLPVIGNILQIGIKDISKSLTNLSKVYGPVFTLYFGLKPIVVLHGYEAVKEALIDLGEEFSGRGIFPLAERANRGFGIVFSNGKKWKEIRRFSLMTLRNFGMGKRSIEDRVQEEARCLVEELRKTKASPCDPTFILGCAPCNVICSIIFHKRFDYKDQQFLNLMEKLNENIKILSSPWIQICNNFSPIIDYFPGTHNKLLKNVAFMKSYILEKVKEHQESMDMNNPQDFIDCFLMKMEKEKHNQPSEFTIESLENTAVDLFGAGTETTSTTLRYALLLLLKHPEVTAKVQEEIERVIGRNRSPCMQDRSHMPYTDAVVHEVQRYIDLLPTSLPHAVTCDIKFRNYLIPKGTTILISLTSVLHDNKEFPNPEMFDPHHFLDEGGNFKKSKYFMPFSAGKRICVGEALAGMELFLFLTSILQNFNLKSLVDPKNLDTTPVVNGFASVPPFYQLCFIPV
Chain of Protein phosphatase 1D (Homo sapiens) (O15297 whole entry, looked up): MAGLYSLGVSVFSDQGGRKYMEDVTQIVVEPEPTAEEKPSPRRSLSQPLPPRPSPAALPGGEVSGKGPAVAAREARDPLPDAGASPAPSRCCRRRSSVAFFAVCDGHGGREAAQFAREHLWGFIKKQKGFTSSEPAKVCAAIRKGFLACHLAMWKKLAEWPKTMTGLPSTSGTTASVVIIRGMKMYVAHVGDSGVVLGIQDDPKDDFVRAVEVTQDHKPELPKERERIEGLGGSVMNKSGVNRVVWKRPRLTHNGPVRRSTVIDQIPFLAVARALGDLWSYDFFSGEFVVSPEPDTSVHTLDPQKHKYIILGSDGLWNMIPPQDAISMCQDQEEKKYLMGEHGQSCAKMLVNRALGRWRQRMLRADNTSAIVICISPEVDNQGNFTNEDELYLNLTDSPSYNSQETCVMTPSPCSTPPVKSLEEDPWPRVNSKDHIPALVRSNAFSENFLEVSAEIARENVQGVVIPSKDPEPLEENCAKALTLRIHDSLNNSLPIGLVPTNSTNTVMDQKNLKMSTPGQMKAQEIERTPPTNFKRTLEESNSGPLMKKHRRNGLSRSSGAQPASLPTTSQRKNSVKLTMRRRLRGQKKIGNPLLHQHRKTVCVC
Chain of Calcium and integrin-binding protein 1 (Homo sapiens) (Q99828 whole entry, looked up): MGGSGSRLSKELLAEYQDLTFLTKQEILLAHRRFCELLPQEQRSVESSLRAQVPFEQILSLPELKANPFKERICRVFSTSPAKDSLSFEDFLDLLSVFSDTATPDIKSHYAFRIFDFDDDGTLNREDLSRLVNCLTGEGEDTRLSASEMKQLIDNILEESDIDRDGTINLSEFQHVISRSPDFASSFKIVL
Chain of N-terminal Xaa-Pro-Lys N-methyltransferase 1 (Homo sapiens) (Q9BV86 whole entry, looked up): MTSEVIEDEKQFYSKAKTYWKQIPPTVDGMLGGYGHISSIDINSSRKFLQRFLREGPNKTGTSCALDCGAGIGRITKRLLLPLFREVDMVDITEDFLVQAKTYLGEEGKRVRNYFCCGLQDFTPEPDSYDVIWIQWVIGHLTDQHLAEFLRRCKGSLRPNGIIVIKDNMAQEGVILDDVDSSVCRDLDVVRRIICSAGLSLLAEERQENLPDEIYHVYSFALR

Turning to `O=C(O)[C@@H]1[C@H]2C[C@H]3c4[nH]c5ccccc5c4CCN3C[C@@H]2CC[C@@H]1O`, the call in test [1], in test [2], in test [3] and in test [4] was inactive. The Potency result in test [5], in test [7], in [8] and in test [9] was “inactive” throughout. In test [6], the Potency was 0.977 µM (active).
In the case of `OC(CCN1CCCC1)(c1ccccc1)C1CCCCC1` (centres undefined), the result in test [1], in [2] and in test [3] was inactive. In addition, the Potency in [10] was 3.98 µM (active). The Potency result in [5] was “inactive”.
For `NS(=O)(=O)c1cc(-c2nn[nH]n2)c(NCc2cccs2)cc1Cl`, the compound was called inactive in test [1], in test [11], in test [3], in test [12] and in test [4]. The Potency entry in test [5], in test [6] and in test [8] was “inactive” throughout. Further, the Potency in test [7] is 10.7 µM (active) and 19.5 µM (active).
As to `Cc1cc(NC(=O)C2=C(O)c3ccccc3S(=O)(=O)N2C)no1`, the compound was classed as inactive in test [11], in [2], in [3], in [12] and in test [4]. In addition, the Potency result in test [5], in test [6], in test [7], in test [8] and in test [9] was “inactive” throughout.
In the case of `C=CCNC(N)=S`, the result in test [1], in test [11], in test [2] and in test [3] was inactive. The Potency result in test [5], in [6], in [7], in [8] and in test [9] was “inactive” in each case.
As for `CCCCOC(=O)c1ccc(N)cc1`, the compound was classed as inactive in test [11], in test [2], in test [3] and in [12]. Further, the Potency result in test [9] is “inactive”.
In the case of `CCOc1cc(NC(C)=O)ccc1C(=O)OC`, the compound was classed as inactive in [1], in [11], in test [2] and in test [3]. For the same compound, the Potency entry in test [5], in [6], in test [7] and in test [8] was “inactive” each time.
For the compound `CCCCCCCCCCCCCCCCC(C(=O)O)C(O)(CC(=O)O)C(=O)O` (centres undefined), the compound was classed as inactive in test [1], in test [2], in test [3], in [12] and in test [4]. In addition, the Potency in [5] was 7.94 µM (active); in test [13], 17 µM (active). Moreover, in test [7], the Potency entry is “inactive”.
As to `COC(=O)c1cccnc1`, the call in test [1], in test [11], in test [2] and in test [3] was inactive. Further, the Potency entry in test [5], in [6], in test [7] and in test [8] was “inactive” throughout.
Turning to `O=C1CC[C@@H](C(=O)O)N1`, the compound was classed as inactive in test [1], in test [11], in test [2], in test [3] and in [4]. Moreover, the Potency entry in [6], in test [7], in test [8] and in [9] was “inactive” in each case.
For `O=C(O)CCCCC1CCSS1` (centres undefined), the call in [1], in [11], in test [2] and in test [3] was inactive. Moreover, the Potency result in test [5], in test [6], in [7], in test [8] and in test [9] was “inactive” each time.
Turning to `CC(=O)SC[C@@H](Cc1ccccc1)C(=O)NCC(=O)OCc1ccccc1`, the compound was called inactive in test [1], in test [11], in test [2] and in [3]. Further, the Potency result in [5] was “inactive”. For the same compound, the Potency in test [6] was 6.17 µM (active); in test [7], 1.23 µM (active).
Consider `CC(CN(C)C)C(C)(O)Cc1ccc(Cl)cc1` (centres undefined), for which the outcome in test [1], in test [11], in test [2] and in [3] was inactive. Also, the Potency entry in [5], in test [7] and in [8] was “inactive” each time. Besides, the Potency in test [6] was 12.3 µM (active).
